Compounds with a hit are over-represented: about 0.68% of the library has one in this group of screens.
Mtb hypoxia rep: PubChem AID 1159583; M. tuberculosis hypoxia-regulated fluorescent reporter, fluorescence; fluorescence inhibition, % (no concentration beside the values); 300,000 compounds, 0.1% hits; in the data active = fluorescence inhibition mostly above about 23%, no sharp cut-off; inactive = mostly below about 17%
RN4220 kill: growth inhibition of S. aureus RN4220, primary screen, OD600; 16 h; inhibition, % (test concentration not listed); 330,000 compounds, 0.33% hits; AID 1259311, 2017; in the data active = inhibition above about 85%;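 note: plate controls were untreated cells for no effect and reference antibiotic for full effect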
Sa ugtP lethal: growth inhibition of ugtP-null S. aureus, primary screen, RN4220 ugtP deletion, OD600; 330,000 compounds, 0.54% hits; growth inhibition, % (concentration not given with the values); 16 h; AID 1259309, 2017; in the data active = growth inhibition above about 68%;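 note: plate controls were untreated wells for no effect and antibiotic for full effect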
Mtb UGM inh: M. tuberculosis UGM enzyme inhibitors, primary screen, biochemical, fluorescence polarization, single point | purified UGM, fluorescence polarization probe displacement | inhibition, % at 10 µM | 320,000 compounds, 0.06% hits; in the data active = inhibition above about 10%, passing the limit was not always enough
Mtb betalactam: beta-lactam sensitization of Mtb H37Rv, H37Rv. AID 434955, 2010. 330,000 compounds, 0.27% hits. M. tuberculosis H37Rv growth with meropenem, percent inhibition. inhibition, % at 25 µM; call rule not given here;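 note: growth measured after seven days incubation then overnight dye step; 0% = bacteria only wells and 100% = bacteria with antibiotic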
Rv3671c inh: Rv3671c serine protease inhibitors, primary screen, biochemical, fluorescence polarization, M. tuberculosis H37Rv. 320,000 compounds, 0.048% hits. AID 2606, 2010. P9WHR9. inhibition, % at 5.96 µM; in the data active = inhibition above about 38%;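 note: extracellular domain of Rv3671c used as enzyme; 0% = enzyme with DMSO and 100% = no enzyme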
Target sequence (P9WHR9 whole entry, looked up, the tested form may be a part): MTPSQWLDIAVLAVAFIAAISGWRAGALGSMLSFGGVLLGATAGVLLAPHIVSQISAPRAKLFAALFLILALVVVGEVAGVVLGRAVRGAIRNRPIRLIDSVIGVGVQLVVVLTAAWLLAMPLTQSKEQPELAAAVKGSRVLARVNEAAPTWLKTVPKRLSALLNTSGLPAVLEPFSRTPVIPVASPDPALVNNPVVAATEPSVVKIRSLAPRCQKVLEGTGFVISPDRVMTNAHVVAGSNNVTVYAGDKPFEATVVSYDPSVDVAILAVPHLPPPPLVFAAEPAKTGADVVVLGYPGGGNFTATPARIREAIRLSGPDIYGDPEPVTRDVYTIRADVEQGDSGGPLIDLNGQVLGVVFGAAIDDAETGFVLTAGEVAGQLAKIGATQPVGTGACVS
The depositor's hits bear a star; ? = inconclusive; · = no result given.

SMILES	Mtb hypoxia rep	RN4220 kill	Sa ugtP lethal	Mtb UGM inh	Mtb betalactam	Rv3671c inh
COCc1nnc(NS(=O)(=O)c2ccc(OC)cc2)s1	5	-1	2	·	·	·
O=[N+]([O-])c1ccc(O)c(-c2cc(C(F)(F)F)nc(-c3ccccc3)n2)c1	·	100*	99*	0	99	-8
CCOC(=O)c1c(NC(=O)C2COc3ccccc3O2)sc2c1CCN(Cc1ccccc1)C2 (stereo not given)	-12	-6	1	3	8	-6
CN(Cc1ccccc1)C(=O)NC1CCCCC1	5	4	-1	3	-23	-8
Cc1cccc(C(=O)c2cnc3ccccc3c2-c2ccccc2)c1	18	-1	88*	-1	-4	-16
COC(=O)C1=C(c2ccc(F)cc2OCc2ccccc2)CC2CCC1N2C(=O)NC1CC1 (stereo not given)	0	2	-7	·	·	·
OCC#CCSc1nnc(-c2ccc(Br)cc2)o1	·	7	5	-3	100	0
Cc1ccc(S(=O)(=O)NCCOCCNS(=O)(=O)c2ccc(C)cc2)cc1	-1	0	-3	-2	4	-3
CCC(CC)C(=O)Oc1c(Sc2ccccc2[N+](=O)[O-])c(C)nn1C(C)(C)C	-8	-7	96*	-1	2	0
O=S1(=O)C=C(Sc2nc3ccccc3s2)c2ccccc21	·	54	91*	-2	99	-23
CC(=O)c1c(N2CCN(c3cccc(Cl)c3)CC2)nc(=S)n(-c2ccccc2)c1C	1	71	83*	1	13	12
CCc1ccc(C(=O)NC(=S)Nc2ccc(N3CCOCC3)cc2)cc1	·	-3	89*	-5	86	-5
O=C(/C=C/c1cn(CC(O)CN2CCCCC2)c2ccccc12)c1ccccc1 (stereo not given)	33*	2	1	·	·	·
CN(C)C1C(=O)C(C(N)=O)=C(O)[C@@]2(O)C(=O)C3=C(O)c4c(O)cccc4[C@@](C)(O)C3CC12 (stereo not given in full)	·	100*	100*	·	·	·
COc1cc(NS(=O)(=O)c2cc3c(cc2C)NC(=O)CO3)cc(OC)c1	2	15	2	-1	-3	-14
O=C(COC(=O)c1ccccc1NCCO)NCC1CCCCC1	31*	3	2	2	-4	-2
COc1ccc(S(=O)(=O)N(C)CC2Oc3c(NC(=O)Nc4ccc(C(F)(F)F)cc4)cccc3C(=O)N(C(C)CO)CC2C)cc1 (stereo not given)	-2	-7	-1	·	·	·
CN(CC=Cc1ccccc1)Cc1cccc2ccccc12	·	3	19	·	·	·
Oc1ccc(CC2CNCCN2CCC23CC4CC(CC(C4)C2)C3)cc1 (stereo not given)	10	0	-10	·	·	·
COc1ccc(O)c(C(=O)CC(=O)c2ccc(F)cc2)c1	·	·	·	1	94	-3
Oc1c(Cl)cc(Cl)cc1/C=C/c1ccc2cccc(O)c2n1	-1	91*	86	-1	49	-10
COc1ccccc1NS(=O)(=O)c1cc(N)ccc1N1CCCC1	11	7	-10	23*	1	3
Cc1ccc(NC(=S)Nc2ccc(Cl)c(Cl)c2)c(OC(F)F)c1	7	100*	100*	-1	84	-5
Cc1nc(-c2ccc(S(=O)(=O)Nc3ccc(Br)cc3Cl)s2)cs1	-9	96*	83	-4	7	-2
CC1CCN(S(=O)(=O)c2ccc3c(c2)c(=O)c(C(=O)NCc2ccco2)cn3C)CC1	·	·	·	-1	-11	-15
SMILES	Mtb hypoxia rep	RN4220 kill	Sa ugtP lethal	Mtb UGM inh	Mtb betalactam	Rv3671c inh
Oc1ccc(N=Nc2ccccc2C(F)(F)F)c2cccnc12	16	96*	99*	-1	70	-3
OCC#CCSc1nnc(-c2ccccc2Br)o1	41*	11	5	4	33	9
CON/C=C(\C=Nc1ccc(F)cc1)c1ncc(C(F)(F)F)cc1Cl	13	-3	92*	1	8	-2
C(=Cc1ccccc1)C=NNc1nc(N2CCOCC2)nc(N2CCOCC2)n1	7	6	-3	·	·	·
Cc1c(CC(=O)O)c(=O)oc2c(C)c3occ(-c4ccc(Br)cc4)c3cc12	·	·	·	1	?	6
CC[C@@]12C(=O)N(c3cccc(F)c3)C(=O)N1C(c1ccc(OC)cc1)C1C(=O)N(C(C)(C)C)C(=O)C12 (stereo not given in full)	4	2	-12	·	·	·

Source: PubChem
